Data as given in PubChem BioAssay AID1117319 (Southern Research Institute, 2015).
Screen size: about 260,000 compounds; about 1,500 (0.58%) were called active. Not shown: some 5% with an inconclusive outcome.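 How the source made its calls: active means inhibition above a set limit at one or more doses, reproduced on every date tested; inconclusive means results disagree between test dates, or hit never tested in dose response; inactive means the rest.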 These entries were drawn from the full list. Potency and affinity values are given separately.

biological target: Virion infectivity factor (Human immunodeficiency virus type 1 group M subtype B (isolate BH10)) + Virion infectivity factor (Human immunodeficiency virus type 1 group M subtype B (isolate BRU/LAI)) + Virion infectivity factor (Human immunodeficiency virus type 1 group M subtype B (isolate PCV12)) + Virion infectivity factor (Human immunodeficiency virus type 1 group M subtype B (isolate HXB2)) + DNA dC->dU-editing enzyme APOBEC-3G (Homo sapiens) (UniProt P69720+P69721+P69722+P69723+Q9HC16); assay: HIV-1 Vif–A3G interaction blockers – biochemical, TR-FRET, GST-Vif 1-94, biotin-A3G peptide, dose response retest, primary screen (AID 1117319); conditions: TR-FRET GST-Vif / biotin-A3G peptide binding; stronger effect = higher value;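 further: Vif residues 1-94 fused to GST binding biotinylated APOBEC3G peptide 110-148; 0% = full assay without inhibitor and 100% = GST in place of GST-Vif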

inhibition, inactive:
CC/C(C)=N/Nc1ccc(S(=O)(=O)N2CCCC2)cc1[N+](=O)[O-] 0.9%, CC1CCCN(C(=O)c2ccc(CNc3c(N4CCCCC4)c(=O)c3=O)cc2)C1 (stereo unspecified) 4.47%, CC1CCN(C(=O)c2ccc(CNc3c(N4CCCC4)c(=O)c3=O)cc2)CC1 5.36%, Cn1c(N)c(C(=O)COC(=O)C2CCCC2)c(=O)n(C)c1=O 0.6%, Cn1c(N)c(C(=O)COC(=O)C2CCC(C(C)(C)C)CC2)c(=O)n(C)c1=O (stereo unspecified) 15.1%, COc1ccc(S(=O)(=O)N2CCC3(CC2)CC(=O)c2ccccc2O3)cc1OC 5.1%, CCN1C(=O)S/C(=C\c2ccc(N3CCOCC3)cc2C)C1=O 15.3%, C=CCN1C(=O)S/C(=C\c2ccc(N3CCOCC3)cc2C)C1=O -1.96%, Cc1cc(=O)oc2c(CN3CCN(C)CC3)c(O)c(Cl)cc12 -0.71%, COc1ccccc1NC(=S)NN1CCN(C)CC1 -0.89%, Nc1ccc(C(=O)Nc2ccc3nc(-c4cccnc4)[nH]c3c2)cc1 1.2%, O=C(Nc1ccc2ccccc2c1)c1cccnc1 -0.18%, CC/C(=N\NC(=O)CSc1ncccn1)c1ccc2c(c1)OCCO2 4.58%, COc1ccc(-n2c(Cc3cc(=O)[nH]c(=O)[nH]3)nnc2SCC(=O)NC2CCCC2)cc1 2.26%, COc1ccc2cc(CN(Cc3ccco3)C(=S)NCC3CCCO3)c(=O)[nH]c2c1 (stereo unspecified) -22.6%, CC(=O)Nc1ccc(S(=O)(=O)N2CCc3ccccc3C2)cc1 21.6%, NS(=O)(=O)c1ccc(N=Nc2c(O)c(C(=O)O)cc3ccccc23)cc1 24.6%, O=C(O)Cc1ccc(N=Cc2c(O)ccc3ccccc23)cc1 5.87%, Cn1cnnc1SCC(=O)Nc1ccccc1C(=O)NC1CCCC1 7.03%, CC(=O)Nc1cccc(C(=O)NCC2(N3CCCCC3)CCCCC2)c1 3.75%, COc1ccc(Oc2ccc(C(F)(F)F)cc2NC(=O)c2ccc(OC)cc2)cc1 -13.5%, Clc1cccc2sc(N3CCCCC3)nc12 0.64%, O=Cc1cnc(N2CCCCC2)s1 -7.46%, CC(=O)c1cnc(N(C)C)s1 -3.71%, Cc1ccccc1N1C(=O)C(Cl)=C(N2CCCCCC2)C1=O 4.9%, CN1CCN(C2=C(Cl)C(=O)N(C3CCCCC3)C2=O)CC1 20.6%, CN1CCN(c2ncc(CN3C(=O)c4ccccc4C3=O)s2)CC1 1.36%, O=C(CN1CCc2ccccc21)NN1CC(=O)N(c2ccccc2)CC1=O 1.28%, CCOC(=O)c1ccc(NCc2ccncc2)cc1 -1.73%, COC(CN1CCc2c(C)nc3c(C#N)cnn3c21)OC 1.49%, CN(C)S(=O)(=O)c1cc(NC(=O)[C@H](Cc2ccccc2)N2C(=O)c3ccccc3C2=O)ccc1Cl 15.5%, Nc1c(C(=O)Nc2ccc(Br)cc2)sc2nc(-c3ccco3)ccc12 4.88%, NC(=O)c1sc2nc(-c3ccco3)ccc2c1N 25.6%, N#Cc1ccc(CSc2nnc(-c3ccccc3)n2Cc2ccco2)cc1 3.24%, Cc1ccc(-c2nnc(SCc3ccc(C#N)cc3)n2Cc2ccco2)cc1 21.2%, COc1cccc(C(=O)OC(C)CN2CCCC2)c1 (stereo unspecified) 2.26%, COc1ccc(CCC(=O)N2CCN(S(=O)(=O)c3ccc4ccccc4c3)CC2)cc1 -2.65%, O=C1c2ccccc2C(O)(c2ccccc2)N1C1CC1 (stereo unspecified) 18.6%, COc1cc(C(=O)OCCN2CCOCC2)ccc1O 6.52%, COc1cc(C(=O)OCCCN2CCOCC2)ccc1O 5.32%, CCNc1nc(SC(C)C(=O)OC)nc(N2CCOCC2)n1 (stereo unspecified) 2.4%, COc1ccc(N2CS(=O)(=O)/C(=C/N(C)C)C2=O)cc1 9.06%, COCCCNC(=S)Nc1ccc2nc3n(c(=O)c2c1)CCCCC3 -4.36%, CCn1c(O)c(C=NC2CCCC2)sc1=S 5.46%, Oc1ccc(C=NC2CCCCC2)c(O)c1 21.7%, CCOC(=O)N1CCC(N2CC34C=CC(O3)C(C(=O)Nc3ccc(F)cc3)C4C2=O)CC1 (stereo unspecified) 5.89%, Cc1ccc(N2C(=O)Nc3cc(Cl)c(Cl)cc3N2O)cc1Cl 4.32%, CCN1CCN(CC(=O)Nc2cc(S(=O)(=O)N3CCCCC3)ccc2Cl)CC1 -1.15%, CC(C)(C)n1nnnc1C(c1ccc2ncccc2c1)N1CCC(O)CC1 (stereo unspecified) -3.23%, CN(C)N1C(N)=C(C#N)C(c2cccc([N+](=O)[O-])c2)C2=C1CC(C)(C)CC2=O (stereo unspecified) -5.57%, COc1ccc(C)c2sc(N(CCCN(C)C)C(=O)c3ccc(S(=O)(=O)N(C)C)cc3)nc12 -2.34%, CCn1c2ccccc2c2cc(NC(=O)c3cccc([N+](=O)[O-])c3C)ccc21 -6.86%, CCn1c2ccccc2c2cc(NC(=O)c3ccc(C)c([N+](=O)[O-])c3)ccc21 8.31%, C=CCCCN(Cc1ccccc1)S(=O)(=O)c1ccccc1Br -1.22%, COC(=O)c1cccc(-n2cnnn2)c1 22.2%, COc1ccc(C(=O)COC(=O)c2cccc(-n3cnnn3)c2)c(OC)c1 3.56%, CCOC(=O)c1cc(-c2ccc(OC)cc2F)nc2c1c(C)nn2CCC#N 15.4%, CC1=C(C(=O)OCc2ccccc2)C(c2cccs2)N2C(=O)CCSC2=N1 (stereo unspecified) -5.63%, CCOC(=O)CCn1cnc2ccc([N+](=O)[O-])cc2c1=O 10.2%, Cc1ccc(-c2ccc(=O)n(CCC(=O)N3CCN(c4cccc(C)c4)C(C)C3)n2)cc1 (stereo unspecified) 1.97%, CCOC(CNC(=O)c1cccc([N+](=O)[O-])c1)OCC 8.25%
